TLR9-MyD88 inh = TLR9-MyD88 interaction inhibition. inhibition, % at 4.98 µM. CHO BLA complementation TLR9-MyD88, CCF4 FRET ratio. hit rate 0.21% among 340,000. AID 504734;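 active = inhibition above the mean over all tested compounds plus 3 SD, cut at about 21% in these data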
rCAG binder = r(CAG) repeat RNA binding; TO-PRO-1 dye displacement fluorescence; inhibition, % at 3 µM; hit rate 1.3% among 370,000;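 active = inhibition above the plate cutoff, the mean of all test compounds on that plate plus 3 SD, cut at about 35% in these data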;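 note: higher means more dye released from RNA so lower well fluorescence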
PRMT1 inh = blocks human protein arginine methyltransferase 1; Q99873; recombinant PRMT1, activity-based probe fluorescence polarization; inhibition, % at 2.79 µM; hit rate 1.3% among 370,000;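 active = inhibition above about 21% made by adding two undisclosed values, limit read from the data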
Target sequence (Q99873 whole entry, looked up): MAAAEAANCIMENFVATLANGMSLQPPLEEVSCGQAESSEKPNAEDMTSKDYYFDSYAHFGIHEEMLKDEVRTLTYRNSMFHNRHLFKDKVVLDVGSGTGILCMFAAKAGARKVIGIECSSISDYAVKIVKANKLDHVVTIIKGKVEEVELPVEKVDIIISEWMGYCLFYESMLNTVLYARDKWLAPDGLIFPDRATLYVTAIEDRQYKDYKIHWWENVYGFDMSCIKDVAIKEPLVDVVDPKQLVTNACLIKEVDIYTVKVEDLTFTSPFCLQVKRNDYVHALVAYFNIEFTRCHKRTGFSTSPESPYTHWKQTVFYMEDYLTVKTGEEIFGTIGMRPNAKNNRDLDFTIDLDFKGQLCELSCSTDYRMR
TLR4 MyD88 comp = blocks binding of human TLR4 to MyD88; O00206+Q99836; HeLa CL3-4 TLR4/MyD88 BLA complementation, FRET ratio; inhibition, % at 8.4 µM; hit rate 0.18% among 200,000; AID 861; in the data active = inhibition above about 25%
NOD2 RIPK2 PPI = inhibitors of human NOD2-RIPK2 interaction; O43353; CHO BLA complementation NOD2-RIPK2, CCF4 ratio; inhibition, % at 4.98 µM; hit rate 0.38% among 360,000; AID 624267; in the data active = inhibition above about 21%
ABHD5-PLIN5 inh = ABHD5-PLIN5 protein interaction inhibition; Q00G26+Q8WTS1; Split G. princeps luciferase complementation, luminescence, 4 h; inhibition, % at 4 µM; hit rate 0.78% among 360,000; AID 602281;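 active = inhibition above the mean inhibition across every tested compound plus 3 SD, cut at about 22% in these data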
ABHD5-PLIN5 conf = confirmation of human ABHD5-PLIN5 interaction inhibitors; shares compounds with ABHD5-PLIN5 inh; biochemical ABHD5-PLIN5 interaction, luminescence; inhibition, % at 4 µM; hit rate 67% among 2,200; AID 651612; in the data active = inhibition above about 23%
HNF4 counter = active in HNF4 split-luciferase counter-screen for ABHD5-PLIN5 inhibitors; hit rate 77% among 2,200; HNF4 dimerization, luminescence, biochemical; inhibition, % at 4 µM; shares compounds with ABHD5-PLIN5 inh;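 active = mean inhibition across replicate wells exceeding the computed hit threshold, cut at about 13% in these data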;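 note: light from luciferase halves that rejoin when HNF4 fusion proteins dimerize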
Numbers stand for hits; – = inactive; · = no result given. A selection: hits, their analogues and other compounds. The true share with any hit is near 3.3%.

SMILES | TLR9-MyD88 inh | rCAG binder | PRMT1 inh | TLR4 MyD88 comp | NOD2 RIPK2 PPI | ABHD5-PLIN5 inh | ABHD5-PLIN5 conf | HNF4 counter
COC(=O)c1c(C)cc(OC(C)=O)c(C)c1OC(C)=O | – | – | – | – | – | – | · | ·
COCCn1c(SCC#N)nnc1-c1ccccc1O | – | – | – | – | – | 57 | – | –
O=C(Oc1ccc2ccc(=O)oc2c1)C1CCCCC1 | – | – | – | – | – | – | · | ·
CO/N=C(\CCC(=O)O)c1cccs1 | – | – | – | · | – | – | · | ·
COc1cccc(/C=C/C(=O)c2ccc3c(c2)OCO3)c1OC | – | · | · | · | – | – | · | ·
Cc1ccc(-n2nc(-c3ccco3)cc2C(=O)O)c(C)c1 | – | – | – | – | – | 31 | 23 | 27
COc1cc(-c2cc(C(=O)Nc3ccc(S(=O)(=O)Nc4ncccn4)cc3)c3ccccc3n2)cc(OC)c1OC | – | – | – | · | – | – | · | ·
COc1ccc(NC(=O)CCc2nnc3ccc(NCc4ccco4)nn23)cc1OC | – | – | – | · | – | 34 | – | 13
CC1CCN(c2ccc(C(=O)O)cc2NS(=O)(=O)c2ccc(F)cc2)CC1 | · | – | – | · | · | · | · | ·
CSc1ccc2c(c1)C(N1CCN(C)CC1)Cc1ccc(F)cc1S2 (configuration not stated) | · | – | – | · | – | 26 | – | –
CCC(C)(CC(=O)Nc1nccs1)c1ccccc1 (configuration not stated) | – | – | – | · | – | – | · | ·
CC[n+]1c(/C=C(\C)Nc2ccccc2)sc2ccccc21 | – | – | – | – | – | – | · | ·
CCc1nc2ccc(C(=O)N3CCCCC3)cn2c1N(C)CCCc1ccccc1 | · | – | – | · | – | – | · | ·
CC(=O)Oc1ccc(C(=O)Nc2ccccc2NC(=O)c2ccc(OC(C)=O)cc2)cc1 | – | – | – | · | – | – | · | ·
C=C1C(=O)O[C@@H]2[C@H]1[C@@H](OC(=O)/C(C)=C/C)C/C(C)=C\C(=O)/C=C(\C)[C@@H]2O | – | – | – | · | – | 42 | 62 | 72
CCOC(=O)C1=NN(c2ccccc2)C2C(=O)N(c3ccccc3OC)C(=O)C12 (configuration not stated) | – | – | – | · | – | – | · | ·
Cc1nc2ccccc2c(N)c1C(=O)/C=C/c1ccccc1 | – | – | – | · | – | 34 | 41 | 37
Cc1ccc(S(=O)(=O)N2CC(C(=O)O)=CC[C@H]2c2ccc3c(c2)OCO3)cc1 | – | – | – | · | – | – | · | ·
O=C1Cc2ccccc2Sc2ccccc21 | – | – | – | – | – | 39.0 | – | 12.4
Cc1ccc(C(=O)C=CC=Cc2ccccc2)cc1 | – | – | – | · | – | – | · | ·
CN(C)C(=O)COc1ccc(C(=O)/C=C/c2cccnc2)cc1 | – | – | – | · | – | 28 | 52 | 46
COc1cccc(-c2nnc(SCC(=O)NCc3ccc4c(c3)OCO4)n2Cc2ccco2)c1 | – | – | – | – | – | 28.3 | – | –
Cc1ccc(N/C(=C\C(=O)c2ccccc2)C(=O)O)cc1 | – | – | – | – | – | 93 | – | –
O=C(COc1ccccc1F)NNC(=O)c1ccc(F)c(S(=O)(=O)N2CCOCC2)c1 | – | – | – | · | – | – | · | ·
CSCC[C@H](NC(=O)Cc1c(C)c2c(cc(C)c3c(C)coc32)oc1=O)C(=O)O | – | – | – | · | – | – | · | ·
Cc1ccc(C(=O)C(C(=O)/C=C/c2ccccc2)=C2SCCCS2)cc1 | – | – | – | – | – | 31 | 66 | 50
CC1=CC(=O)N(c2ccn(C)n2)C1=O | – | – | – | · | – | 24.7 | 36.2 | 38.6
O=C(c1cccs1)N1CCC(c2nc3c(nnn3Cc3c(Cl)cccc3Cl)c(=O)[nH]2)CC1 | – | – | – | · | – | – | · | ·
